The panel holds about 79,000 compounds, 15% with a hit somewhere; the sample as a whole holds those more often. Calls of active or inactive are those of the source. Cut-off read from the data, not from the text of the source: active = growth inhibition above about 70%; inactive = the rest.
Legend:
[1] = NCI Yeast Anticancer Drug Screen. Data for the rad50 strain (AID 155);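 note: 0% = growth of vehicle-only cultures of the same strain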; conditions: S. cerevisiae rad50 strain growth inhibition; at 50.0 µM; hits give high values
How it was run: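 Yeast carrying a defined DNA repair defect were exposed to test compounds, and growth was compared with vehicle-treated controls to give percent inhibition.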

[2] = NCI Yeast Anticancer Drug Screen. Data for the mec2-1 strain (AID 157); conditions: S. cerevisiae mec2-1 strain, at 50.0 µM, hits give high values
How it was run: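 Cells of the genetically defined mec2-1 yeast strain are incubated with test compound. Inhibition of growth is calculated against vehicle-treated controls.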

[3] = NCI Yeast Anticancer Drug Screen. Data for the sgs1 mgt1 strain (AID 161);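 note: 0% = growth of cultures given vehicle only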; conditions: S. cerevisiae sgs1 mgt1 strain, at 50.0 µM, hits give high values
How it was run: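 Inhibition of yeast growth, normalised to vehicle-treated controls, is reported for a strain bearing genetic alterations in DNA damage repair.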

[4] = NCI Yeast Anticancer Drug Screen. Data for the cln2 rad14 strain (AID 165);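 note: 0% = growth equal to vehicle treated cultures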; conditions: S. cerevisiae cln2 rad14 strain, at 50.0 µM, hits give high values
How it was run: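 The screen exposed genetically defined yeast (cln2 rad14) to test compounds and scored growth inhibition relative to vehicle-treated controls.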

[5] = NCI Yeast Anticancer Drug Screen. Data for the bub3 strain (AID 167); conditions: S. cerevisiae bub3 mutant strain, at 50.0 µM, hits give high values
How it was run: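 Compounds were applied to a genetically altered yeast strain carrying a cell-cycle control defect. Growth inhibition was scored against vehicle-treated controls.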

[6] = NCI Yeast Anticancer Drug Screen. Data for the mlh1 rad18 strain (AID 175); conditions: S. cerevisiae mlh1 rad18 strain growth inhibition; at 50.0 µM; hits give high values
How it was run: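 Compound-treated yeast growth, normalised to vehicle controls. Strain bears defined DNA repair mutations.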

Measured: growth inhibition

CCOC(=O)CCC(=O)N(CC)CC
inactive: [1] 8.7% | [2] 16.6% | [3] 16.4% | [4] 9.9% | [5] -10.9% | [6] -13%

COc1nc2cc(C)c(C)cc2n1C1OC(CO)C(O)C1O (stereo unspecified)
inactive: [1] -12.6% | [2] 16.4% | [3] 6.95% | [4] -8.3% | [5] -0.9% | [6] -7%

CCN(CC)CCOc1ccc(OC)cc1
inactive: [1] -8.7% | [2] -0.6% | [3] -9.55% | [4] -35.2% | [5] -5.2% | [6] -0.8%

Cc1cc(C)c(CN(C)C)c(CC(O)c2ccccc2)c1 (stereo unspecified)
inactive: [1] 10.8% | [2] -5.95% | [3] 7.4% | [4] -15% | [5] 3.45% | [6] -1.95%

C=CC1C(C[C@@H]2c3cc(O)c(O)cc3CCN2C(C)=O)C(C(=O)OC)=CO[C@H]1OC1OC(CO)C(O)C(O)C1O (stereo partly specified)
inactive: [1] -1.15% | [2] -38.4% | [3] -32.8% | [4] 14.8% | [5] -35% | [6] 19.4%

Cc1ccc(CN(C)C)c(C(O)c2ccccc2)c1 (stereo unspecified)
inactive: [1] 14.9% | [2] -0.75% | [3] -0.1% | [4] 11.1% | [5] 6.6% | [6] -2.45%

CCCCN(CCCC)CCNC(c1ccc(Cl)cc1)c1ccc(OC)cc1 (stereo unspecified)
inactive: [1] 14.5% | [2] 4.3% | [3] 4.45% | [4] -7.85% | [5] 8.35% | [6] 33.4%

CCOC(=O)c1c(N=P(c2ccccc2)(c2ccccc2)c2ccccc2)nnc(-c2ccccc2)c1-c1ccccc1
inactive: [1] -36.4% | [2] -15.4% | [3] 10.9% | [4] 1.85% | [5] -6.55% | [6] 6.5%

CC1(C)C([N+](C)(C)C)CS1(=O)=O (stereo unspecified)
inactive: [1] 1.9% | [2] -18.9% | [3] -13.8% | [4] -11.1% | [5] 9.65% | [6] -6.45%

CCc1nnc(-c2nsc3ccccc23)s1
inactive: [1] 38.5% | [2] -22.9% | [3] 6.4% | [4] -12.8% | [5] 15.8% | [6] 23.3%

CC1(C)/C(=C\C(=O)O)C2CCC1C2 (stereo unspecified)
inactive: [1] 11.4% | [2] 8.3% | [3] 7.5% | [4] -10.8% | [5] -9.1% | [6] 8.75%

O=c1c2cc([N+](=O)[O-])ccc2n2n1Cc1ccccc1CC2
inactive: [1] -12.8% | [2] -0.9% | [3] -6.5% | [4] 21.5% | [5] 18.5% | [6] -16.4%

COC1/C=C/C(C)C(C(C)C(OC)C(C)CCC(=O)C(C)C(C/C=C/N(C)C=O)OC)OC(=O)/C=C/C=C(\C)CC(OC)C(OC)C2=CC(=O)O[C@@H](C(C)C(OC)CC(OC)/C=C/C(C)C(O)C1)[C@H]2O (stereo partly specified)
active: [1] 86.8% | [2] 90.2% | [3] 90% | [4] 89.8% | [5] 87.7% | [6] 91%

CC1=[N+]([O-])c2ccccc2C(=O)C1=O
inactive: [1] 35.3% | [2] 12.3% | [3] 35.3% | [4] 33.6% | [5] 41.1% | [6] 27.1%

O=c1oc2c(CN3CCOCC3)c(O)ccc2c2c1CCCC2
inactive: [1] 24.8% | [2] 21.5% | [3] 22.8% | [4] 29.9% | [5] 43.6% | [6] 31.9%

Cc1ccc2c(c1)c(C)c(C)c(=O)n2C
inactive: [1] 21.2% | [2] -8.7% | [3] -1.5% | [4] 13.2% | [5] 1.9% | [6] 10.1%

Nc1nc(N)c(N=Nc2cc(Cl)cc(Cl)c2)c(=O)[nH]1
inactive: [1] 24.2% | [2] 9.3% | [3] -12.3% | [4] -1.1% | [5] 3.15% | [6] 8.8%

COc1ccc2ccccc2c1I
inactive: [1] 18.4% | [2] 1.4% | [3] 2.75% | [4] 10.7% | [5] 23.6% | [6] 9.45%

CCOC(=O)/C(C#N)=C\NC(=O)NC
inactive: [1] 3% | [2] 2.3% | [3] 2.2% | [4] -18.4% | [5] -5.25% | [6] -0.5%

O=c1oc2ncccc2n1Cc1ccc([N+](=O)[O-])cc1
inactive: [1] -14.7% | [2] -22% | [3] 1.25% | [4] 20.8% | [5] -1.15% | [6] 19.6%

CCCCNC(=O)c1ccc([N+](=O)[O-])cc1
inactive: [1] 29.3% | [2] 12% | [3] 13.4% | [4] 17.6% | [5] -16.8% | [6] -9.05%

O=C1CCCC2=C1CC1=C(CCCC1=O)N2c1ccccc1
inactive: [1] -28.5% | [2] -20.9% | [3] 8.7% | [4] -0.75% | [5] 12.6% | [6] 12.6%

Cc1cc(C(C)(C)C)cc(Cc2cc(C(C)(C)C)cc(Cc3cc(C(C)(C)C)cc(C)c3O)c2O)c1O
inactive: [1] -25.8% | [2] -4.75% | [3] -43.3% | [4] -13.3% | [5] -0.6% | [6] -24%

CN(C)Cc1c(-c2ccc(Br)cc2)oc(-c2ccc(Br)cc2)c1Br
inactive: [1] -31.1% | [2] -8.7% | [3] -13.9% | [4] -10.4% | [5] 4.5% | [6] 7.2%

Oc1ccc(Cl)cc1CC(=S)N1CCOCC1
inactive: [1] 11.1% | [2] 1.3% | [3] 0.45% | [4] -10.4% | [5] 3.4% | [6] -3.9%

CC(C)(C)C(=O)CC(=O)C(F)(F)C(F)(F)C(F)(F)F.CC(C)(C)C(=O)CC(=O)C(F)(F)C(F)(F)C(F)(F)F.CC(C)(C)C(=O)CC(=O)C(F)(F)C(F)(F)C(F)(F)F.[Eu]
inactive: [1] 9.65% | [2] 39.4% | [3] 21.2% | [4] 39.5% | [5] 39.8% | [6] -1.2%

CC1=C2CC[C@@]3(C)C(=CCC3O)C2(C)CCC1=O (stereo partly specified)
inactive: [1] -1.3% | [2] 11.9% | [3] -7.5% | [4] -34% | [5] -8.9% | [6] -7.6%

CCOC(=O)c1cc2c(nc1C)-c1cc(Cl)ccc1OC2OCc1ccccc1 (stereo unspecified)
inactive: [1] -1.65% | [2] -3% | [3] -21.6% | [4] -3.55% | [5] -12.2% | [6] 4.3%

CC(C)(C)[Si](C)(C)OCC1CCC(n2cnc3c(N)ncnc32)O1 (stereo unspecified)
inactive: [1] 19.7% | [2] -3.1% | [3] -6.2% | [4] -4.7% | [5] -1.95% | [6] 6.7%

CCCCn1c(-c2ccccc2)cs/c1=N\N=C1C=C(C(C)(C)C)C(=O)C(C(C)(C)C)=C1
inactive: [1] 12.2% | [2] -13.9% | [3] 0.05% | [4] -35.2% | [5] -16.9% | [6] 16.9%

O=C(Cc1nccc2c1[nH]c1ccccc12)OC1C#CCSCC#C/C=C\1 (stereo unspecified)
inactive: [1] -0.55% | [2] 17.8% | [3] 9.5% | [4] -14.7% | [5] 12.3% | [6] -1.15%

CCCS(=O)(=O)N1CCC(C)CC1
inactive: [1] 5.7% | [2] -21.1% | [3] 5.85% | [4] -8.65% | [5] -8.55% | [6] 1.6%

C#CCC(C)(C)C(N)=O
inactive: [1] -10.7% | [2] -6.85% | [3] 3.4% | [4] -35.8% | [5] -6.05% | [6] -8.5%

CCCCN(CCCC)C(=O)C(=O)C(C#N)c1ccc(C)cc1 (stereo unspecified)
inactive: [1] -7% | [2] -0.8% | [3] 6.15% | [4] 17.6% | [5] 20.7% | [6] -9.3%

CCOC(=O)NC(Nc1ccc(Cl)cn1)(C(F)(F)F)C(F)(F)F
inactive: [1] -25.9% | [2] -12.5% | [3] -52.5% | [4] -25.3% | [5] -21.6% | [6] -76.2%

Brc1cc2c(cc1C=NC1CCCCC1)OCO2
inactive: [1] 25.6% | [2] 22.8% | [3] -4.05% | [4] 6.8% | [5] 18.8% | [6] 43.7%

— PubChem BioAssay (NCI)
